Results as given in article PMC5540273 (PLoS ONE, 2017).
“And” between values parts separate entries of the source, which are not always exact repeats. Equal entries are not always repeated. Where two headings read alike, the source gives them in different places.

Columns and labels:
[1] = tested on: ULK2; conditions: concentration: 1 μM, replicates: in singlicate, n = 1
[2] = tested on: ULK3; conditions: concentration: 1 μM, replicates: in singlicate, n = 1
[3] = tested on: T1, VPS34; conditions: concentration: 1 μM, replicates: in singlicate, n = 1
T1 construct: gene PIK3C3

[4] = tested on: VRK2; conditions: concentration: 1 μM, replicates: in singlicate, n = 1
[5] = tested on: WEE1; conditions: concentration: 1 μM, replicates: in singlicate; n = 1
[6] = tested on: WEE2; conditions: concentration: 1 μM, replicates: in singlicate, n = 1
[7] = tested on: WNK1; conditions: concentration: 1 μM, replicates: in singlicate, n = 1
[8] = tested on: WNK2; conditions: concentration: 1 μM, replicates: in singlicate, n = 1
[9] = tested on: WNK3; conditions: concentration: 1 μM, replicates: in singlicate, n = 1
[10] = tested on: T2, VEGFR2; conditions: concentration: 1 μM, replicates: in singlicate, n = 1
T2 construct: gene KDR
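Also: KINOMEscan kinase panel screen.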

Compound | %Inh [1] [%] | %Inh [2] [%] | %Inh [3] [%] | %Inh [4] [%] | %Inh [5] [%] | %Inh [6] [%] | %Inh [7] [%] | %Inh [8] [%] | %Inh [9] [%] | %Inh [10] [%] | %Inh ([1]; 1 µM) | %Inh ([2]; 1 µM) | %Inh ([10]; 1 µM) | %Inh ([3]; 1 µM) | %Inh ([4]; 1 µM) | %Inh ([6]; 1 µM) | %Inh ([7]; 1 µM) | %Inh ([8]; 1 µM) | %Inh ([9]; 1 µM)
O=C(Nc1ccccc1)Nc1ccc(Oc2ccc3nccn3n2)cc1 | 0 | 2 | 14 | 0 | 3 | 13 | 0 | 0 | 0 |  |  |  |  |  |  |  |  |  | 
O=C(c1ccc(-c2cc(-c3c[nH]nc3-c3ccccn3)ccn2)cc1)N1CCCC1 [GW792479] | 0 | 0 | 26 | 0 | 30 | 0 | 0 | 0 | 0 | 0 |  |  |  |  |  |  |  |  | 
COc1ccc(-c2nc3n(c2-c2ccncc2)CCC3)cc1 [SKF-104493] |  |  |  |  | 0 |  |  |  |  |  | 13% and 0% | 13% and 0% | 15% and 0% | 28% and 20% | 7% and 0% | 13% and 0% | 27% and 0% | 0% and 21% | 33% and 16%
Cl.Fc1ccccc1COc1ccc(Nc2ncnc3ccc(-c4nnc(C(F)(F)F)o4)cc23)cc1Cl [GW424170] | 0 | 6 | 0 | 0 | 3 | 5 | 7 | 0 | 15 | 4 |  |  |  |  |  |  |  |  | 
